The full list was thinned out, with hits kept by preference.
Dicer inh – inhibitors of human Dicer processing of pre-microRNA | Q9UPY3 | cat-ELCCA pre-miR-21 Dicer processing, chemiluminescence; active compounds read high | z-score at 25 µM | 6% of 47,000 active; in the data active means z-score above about 3, passing the limit was not always enough;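 further: plate controls were vehicle for no effect and no enzyme for full effect; higher signal means more uncleaved substrate so more Dicer inhibition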
* = called active by the depositor.

SMILES	Dicer inh
O=C(CC1(O)C(=O)N(Cc2ccc(Cl)cc2)c2ccccc21)c1cccs1 (centres undefined)	0.52
COCCn1c2c(c(=O)[nH]c1=O)C(c1cccc3ccccc13)C1=C(N2)c2ccccc2C1=O (centres undefined)	0.43
Cc1cc(C)n2c(Br)c(CSc3nnnn3-c3ccccc3)nc2n1	4.24*
CN(C)/C=C/C(=O)c1ccc(C#Cc2ccccc2)cc1	1.41
CC1=C(C(=O)OCCOc2ccccc2)C(c2ccc(Br)cc2)C2=C(CCCC2=O)N1 (centres undefined)	-1.01
Cc1ccc(N2CC(=O)N(/N=C/c3ccncc3)CC2=O)cc1	0.42
O=C(Cn1cnc([N+](=O)[O-])n1)OCCCc1ccccc1	3.54*
Cc1cc(C)nc(SC(=O)OC(C)(C)C)n1	-0.22
COc1ccc(CN2C(=O)c3oc4ccc(Br)cc4c(=O)c3C2c2cccc(O)c2)cc1 (centres undefined)	0.02
O=C1CC(NCCc2ccc(Cl)cc2)C(=O)N1c1ccc(Br)cc1 (centres undefined)	4.59*
O=C(O)CCC(=O)N1c2ccccc2NC2=C(C(=O)CC(c3ccc(F)cc3)C2)C1c1cccs1 (centres undefined)	-1.78
Cc1cc(C)nc(N2N=C(C(C)C)CC2=O)n1	-5.92
O=S(=O)(c1ccc(-c2ccc(S(=O)(=O)N3CCOCC3)s2)s1)N1CCOCC1	-0.29
O=C(CSc1ncn[nH]1)Nc1nccs1	-1.11
O=S(=O)(/N=C(\NNC(=S)Nc1cccc(F)c1)N1CCCC1)c1ccccc1	-0.29
Cc1nc(-c2ccc(S(=O)(=O)NCCNC(=O)OC(C)(C)C)s2)cs1	-0.85
CCOCCOC(=O)C1=C(C)NC2=C(C(=O)CC(c3cccs3)C2)C1c1ccc(OC)c(O)c1 (centres undefined)	-0.96
COC(=O)c1ccc(C2Oc3c(OC)cccc3C3CC(c4ccccc4O)=NN32)cc1 (centres undefined)	1.4
O=c1c(Cc2ccc([N+](=O)[O-])cc2)c(-c2ccccc2)sc2ccccc12	3.61*
Cc1cc(C(F)(F)F)c2c(C)nn(-c3ccc(C)c(C)c3)c2n1	-1.08
CC(C)COCC1CC2(CC(C)(c3csc(Nc4ccccc4)n3)OC2=O)C(=O)O1 (centres undefined)	1.32
COC(=O)C1=C(C)NC2=C(C(=O)c3ccccc32)C1c1ccccc1Cl (centres undefined)	-1.01
O=C(NCc1c(Cl)cc(C(F)(F)F)cc1Cl)c1ccc(C(F)(F)F)cc1	-1.17
CSC1=NC=C(C#N)C2=NC(C)(c3cc(Cl)cc(Cl)c3)NN12 (centres undefined)	-1.56
O=c1[nH]c(CN2CCCCC2)nc2c1oc1ccccc12	-0.24
SMILES	Dicer inh
CCc1sc(-c2ccc(Cl)cc2)nc1C(=O)OC	-0.55
CN1C2C=C(N(CCc3c[nH]c4ccccc34)C(=O)c3ccccc3)CC1CC2 (centres undefined)	0
CC1(C)CC(NCC(=O)N2c3ccccc3Sc3ccc(Cl)cc32)CC(C)(C)N1	3.28*
CCOC(=O)C1CCN(c2nc3ccc(Cl)cc3s2)CC1	-1.36
O=C(O/N=C(\Cn1nnc(N2CCOCC2)n1)c1ccc(Cl)cc1)c1ccc(Cl)cc1Cl	0.29
O=c1c(Cl)c(N2CCOCC2)cnn1-c1ccccc1	-0.99
Cc1n(CC(=O)c2ccc(C(C)(C)C)cc2)c2ccccc2[n+]1C	4.94*
Nc1cc(-c2ccc(Cl)cc2)nn1-c1ccc(F)cc1	-0.67
COc1ccc(S(=O)(=O)Nc2cc(OC)c(Cl)cc2OC)cc1	1.34
Cc1ccc(/C(C#N)=C2C=C/C(=N\O)C(Cl)=C\2)cc1	2.57
Cc1ccc(-c2nc3cc(N)ccc3o2)cc1	4.69*
O=c1c(-c2ccccc2)c(C(F)(F)F)oc2c(CN3CCOCC3)c(O)ccc12	-0.24
C=CCOC(=O)C1=C(C)NC2=C(C(=O)CC(C)(C)C2)C1c1ccc(OC(C)=O)cc1 (centres undefined)	-0.25
Nc1ccc(-c2nc3cc4sc(-c5ccc(N)cc5)nc4cc3s2)cc1	-2.07
CCN1C(=O)C2(/C(=C(/O)c3ccc4c(c3)CC(C)O4)C(=O)C(=O)N2CCN(C)C)c2ccccc21 (centres undefined)	-1.6
COC(=O)c1cn(CCOc2ccccc2)c2ccccc12	3.06*
N#CCCN(Cc1cccs1)C(=O)CSCC(=O)O	2.98
COc1ccc(CNC(=S)NCCCO)cc1	-1.32
CCCOC(=O)C1=C(C)NC2=C(C(=O)CC(C)(C)C2)C1c1ccc(N(CC)CC)cc1 (centres undefined)	0.92
COc1cc(/C=N/NC(=O)c2ccccc2N)cc(OC)c1OC	3.33*
COc1ccc(OC)c(C(=O)c2oc3ccccc3c2NC(=O)CSc2ccccn2)c1	3.34*
COc1ccc(C(=O)/C(C#N)=C/N=S(C)(=O)c2ccc(C(F)(F)F)cn2)cc1 (centres undefined)	0.9
Cc1cc(C)nc(SCCC(=O)O)n1	3.23*
Cc1nc2cc(Cl)ccc2n1CO	-1.03
C#CC(CN1CCCCC1)N1CCCCC1 (centres undefined)	0.16
SMILES	Dicer inh
COC(=O)c1scc2c(SCc3ccccc3)cc(C(F)(F)F)nc12	5.03*
Cc1nc2c3c4c(sc3ncn2n1)CCC4	0
CCc1ccccc1NCN1C(=O)c2ccccc2C1=O	3.43*
CCOC(=O)C1=C(C)Nc2nc3ccccc3n2C1c1ccc(O)cc1 (centres undefined)	-0.38
O=C(O)COc1ccc(/C=C/c2nc(-c3ccccc3O)n(-c3ccccc3)n2)cc1	1.29
Cc1c(C(=O)/C=C/N(C)C)sc2ccccc12	-0.86
Cc1nc2cc(NCc3ccco3)ccc2n1C	1.88
c1cc(-c2nc3c4c5c(sc4ncn3n2)CCCCC5)ccn1	0.59
O=C(NC1CCN(c2nccc(C(F)(F)F)n2)CC1)c1cccs1	-0.84
CC(C)c1ccc(Nc2nnns2)cc1	6.83*
Cn1c(CSCc2nc(-c3ccccc3)cs2)nnc1SCC(=O)c1ccccc1	-1.83
O=C(c1cccs1)c1cn(CCOc2ccc(F)cc2)c2ccccc12	3.46*
Cc1ccc(C(=O)c2ccccc2C(=O)O)cc1	-0.81
CCOC(=O)c1sc(NC(=O)C2CCCC2)c(C(=O)OCC)c1C	-0.74
Cc1ccc2ccc(C(Nc3ccccn3)c3ccc(F)cc3)c(O)c2n1 (centres undefined)	5.62
O=C(CSc1nc2ccccc2nc1N1CCOCC1)N1CCCc2ccccc21	3.44*
O=[N+]([O-])c1cc(Br)cnc1Sc1nnc(SCC2CC2)s1	-0.84
Cc1ccc(C2C=C(c3ccccc3)Nc3nc(NS(=O)(=O)c4ccc(C)cc4)nn32)cc1 (centres undefined)	3.96*
COc1ccc(/C=N/Nc2nc(-c3ccccc3)cs2)cc1	2.33
COc1ccc(C2=NN(C(=O)CCCC(=O)O)C(c3ccc(Cl)cc3)C2)cc1OC (centres undefined)	-1
O=c1c2ccccc2nnn1CSc1ncnc2sc3c(c12)CCCC3	-0.87
O=c1[nH]nc(-c2cc(C(F)(F)F)cc(C(F)(F)F)c2)c2ccccc12	0.15
CCOC(=O)c1ccc2nc(-n3cccc3)sc2c1	1.67
Nc1nc(-c2ccc(Cl)cc2)nn1S(=O)(=O)c1ccccc1	1.76
COc1ccc(C2Oc3c(OC)cccc3C3CC(c4ccccc4O)=NN32)cc1 (centres undefined)	1.41
SMILES	Dicer inh
Cn1ncc2c(O/N=C/c3ccc(Cl)cc3Cl)ncnc21	0.71
Cc1n(CC(O)COc2cccc(Cl)c2)c2ccccc2[n+]1C (centres undefined)	-1.26
Cc1ccc2c(c1)-c1cc(C)nn1C(c1ccc3c(c1)OCO3)N2 (centres undefined)	1.17
O=C(CC1Sc2ccccc2NC1=O)Nc1ccccc1Cl (centres undefined)	2.05
CC(C)NC(=O)c1cnn2c1NC(c1ccc(Br)cc1)CC2C(F)(F)F (centres undefined)	5.83*
NNC(=O)c1ccc(C(F)(F)F)cc1	2.3
Nc1ncnc2sc3c(c12)CCCC3	-0.7
Cc1oc(-c2ccccc2)cc1C(=O)Nc1cccc([N+](=O)[O-])c1	2.28
CCCSc1sc(C(=O)OC)c(-c2ccc(Cl)cc2)c1C#N	-3.22
CCCc1nc2cc(C)c(C)cc2nc1C	-1.35
C=CCOc1ccc(/C(O)=C2/C(=O)C(=O)N(CCCN(C)C)C23C(=O)N(C)c2ccccc23)cc1C (centres undefined)	2.49
O=c1ccccn1CCOc1ccc(Cl)cc1	1.01
CN1C(=O)C(O)(CC(=O)c2ccccc2)c2ccccc21 (centres undefined)	1.98
Cc1ccc(-c2ccc(C)cc2[N+](=O)[O-])c([N+](=O)[O-])c1	-0.74
